PubChem BioAssay (NCATS)
Inconclusive results are not listed. The source made the active and inactive calls. Calls come from the whole dose curve; as a rule, active = well fitted inhibition curve with a large enough effect; inconclusive = small, poorly fitted or top-dose-only effect; inactive = flat fitted curve, though single readings scatter.

Legend:
CP266 = assay: qHTS profiling for inhibitors of Plasmodium falciparum proliferation (AID 504749); note: nearly all actives have a fitted effect of over 60% in size; conditions: P. falciparum in erythrocytes, SYBR Green DNA, 72 h; series mostly up to 28.7 µM
Method in brief: (§1)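 Quantitative HTS: compounds pinned into medium, infected erythrocytes added (0.3% parasitemia, 2.5% hematocrit), 72 h culture at 37 C under 5% CO2. Saponin/Triton lysis with SYBR Green I, overnight RT, then fluorescence read.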

CP268 = assay: as above; conditions: P. falciparum in erythrocytes, SYBR Green DNA, 72 h; series mostly up to 28.7 µM
Method in brief: as §1

CP269 = assay: as above; conditions: P. falciparum in erythrocytes, SYBR Green DNA, 72 h; series mostly up to 28.7 µM
Method in brief: as §1

CP286 = assay: as above; conditions: P. falciparum in erythrocytes, SYBR Green DNA, 72 h; series mostly up to 28.7 µM
Method in brief: as §1

CP291 = assay: as above; conditions: P. falciparum in erythrocytes, SYBR Green DNA, 72 h; series mostly up to 28.7 µM
Method in brief: as §1

CP297 = assay: as above; conditions: P. falciparum in erythrocytes, SYBR Green DNA, 72 h; series mostly up to 28.7 µM
Method in brief: as §1

CP305 = assay: as above; conditions: P. falciparum in erythrocytes, SYBR Green DNA, 72 h; series mostly up to 28.7 µM
Method in brief: as §1

CP315 = assay: as above; conditions: P. falciparum in erythrocytes, SYBR Green DNA, 72 h; series mostly up to 28.7 µM
Method in brief: as §1

CP325 = assay: as above; conditions: P. falciparum in erythrocytes, SYBR Green DNA, 72 h; series mostly up to 28.7 µM
Method in brief: as §1

CP329 = assay: as above; conditions: P. falciparum in erythrocytes, SYBR Green DNA, 72 h; series mostly up to 28.7 µM
Method in brief: as §1

CP335 = assay: as above; conditions: P. falciparum in erythrocytes, SYBR Green DNA, 72 h; series mostly up to 28.7 µM
Method in brief: as §1

DFO2036 = assay: as above; conditions: P. falciparum in erythrocytes, SYBR Green DNA, 72 h; series mostly up to 28.7 µM
Method in brief: as §1

DIV14 = assay: as above; conditions: P. falciparum in erythrocytes, SYBR Green DNA, 72 h; series mostly up to 28.7 µM
Method in brief: as §1

DIV17 = assay: as above; conditions: P. falciparum in erythrocytes, SYBR Green DNA, 72 h; series mostly up to 28.7 µM
Method in brief: as §1

DIV30 = assay: as above; conditions: P. falciparum in erythrocytes, SYBR Green DNA, 72 h; series mostly up to 28.7 µM
Method in brief: as §1

Dd2 = assay: as above; conditions: P. falciparum in erythrocytes, SYBR Green DNA, 72 h; series mostly up to 28.7 µM
Method in brief: as §1

ECU = assay: as above; conditions: P. falciparum in erythrocytes, SYBR Green DNA, 72 h; series mostly up to 28.7 µM
Method in brief: as §1

FAB9 = assay: as above; conditions: P. falciparum in erythrocytes, SYBR Green DNA, 72 h; series mostly up to 28.7 µM
Method in brief: as §1

GB4 = assay: as above; conditions: P. falciparum in erythrocytes, SYBR Green DNA, 72 h; series mostly up to 28.7 µM
Method in brief: as §1

HB3 = assay: as above; conditions: P. falciparum in erythrocytes, SYBR Green DNA, 72 h; series mostly up to 28.7 µM
Method in brief: as §1

ICS = assay: as above; conditions: P. falciparum in erythrocytes, SYBR Green DNA, 72 h; series mostly up to 28.7 µM
Method in brief: as §1

JCK = assay: as above; conditions: P. falciparum in erythrocytes, SYBR Green DNA, 72 h; series mostly up to 28.7 µM
Method in brief: as §1

N140 = assay: as above; conditions: P. falciparum in erythrocytes, SYBR Green DNA, 72 h; series mostly up to 28.7 µM
Method in brief: as §1

P93_24 = assay: as above; conditions: P. falciparum in erythrocytes, SYBR Green DNA, 72 h; series mostly up to 28.7 µM
Method in brief: as §1

P94_40 = assay: as above; conditions: P. falciparum in erythrocytes, SYBR Green DNA, 72 h; series mostly up to 28.7 µM
Method in brief: as §1

PAD = assay: as above; conditions: P. falciparum in erythrocytes, SYBR Green DNA, 72 h; series mostly up to 28.7 µM
Method in brief: as §1

PC15 = assay: as above; conditions: P. falciparum in erythrocytes, SYBR Green DNA, 72 h; series mostly up to 28.7 µM
Method in brief: as §1

PC26 = assay: as above; conditions: P. falciparum in erythrocytes, SYBR Green DNA, 72 h; series mostly up to 28.7 µM
Method in brief: as §1

PC49 = assay: as above; conditions: P. falciparum in erythrocytes, SYBR Green DNA, 72 h; series mostly up to 28.7 µM
Method in brief: as §1

SC27B = assay: as above; conditions: P. falciparum in erythrocytes, SYBR Green DNA, 72 h; series mostly up to 28.7 µM
Method in brief: as §1

TAB109 = assay: as above; conditions: P. falciparum in erythrocytes, SYBR Green DNA, 72 h; series mostly up to 28.7 µM
Method in brief: as §1

TAB113 = assay: as above; conditions: P. falciparum in erythrocytes, SYBR Green DNA, 72 h; series mostly up to 28.7 µM
Method in brief: as §1

TAB165 = assay: as above; conditions: P. falciparum in erythrocytes, SYBR Green DNA, 72 h; series mostly up to 28.7 µM
Method in brief: as §1

W2 = assay: as above; conditions: P. falciparum in erythrocytes, SYBR Green DNA, 72 h; series mostly up to 28.7 µM
Method in brief: as §1

astro = assay: Drug repurposing screens with cells derived from glioblastoma tumor samples (AID 1345199); conditions: viability, ATP luminescence, 48 h; series mostly up to 45.9 µM; note: nearly all actives have a fitted effect of over 40% in size
Method in brief: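 Primary testing used CD133+ neurospheres from four GBM patients, seven concentrations, 48 h exposure and ATP-based viability; confirmation added three slower-growing patient lines.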

Measured: Potency
Potency is the fitted concentration of half-maximal effect.

CCCCCCCCCC[N+](C)(C)CCCCCCCCCC
active: CP266 6.75 µM | CP268 6.01 µM | CP269 4.78 µM | CP286 2.51 µM | CP291 5.36 µM | CP297 6.75 µM | CP305 5.36 µM | CP315 16.9 µM | CP325 5.36 µM | CP329 6.75 µM | CP335 6.75 µM | DFO2036 5.01 µM | DIV14 3.01 µM | DIV17 3.01 µM | DIV30 8.49 µM | Dd2 8.91 µM | ECU 5.01 µM | FAB9 5.01 µM | GB4 3.38 µM | HB3 7.94 µM | ICS 2 µM | JCK 10 µM | N140 7.08 µM | P93_24 5.01 µM | P94_40 6.31 µM | PAD 8.91 µM | PC15 3.55 µM | PC26 5.36 µM | PC49 10 µM | SC27B 5.01 µM | TAB109 6.31 µM | TAB113 5.01 µM | TAB165 7.08 µM | W2 1.51 µM | astro 4.47 µM
